This passage reports Potency and activity change, negative = inhibition results from PubChem BioAssay (NCATS).

Molecules are shown by their SMILES. Records with an inconclusive call do not appear. Active and inactive are the calls of the source. Unless noted, calls follow the shape of the full dose curve.

Assay [1] is described as follows: Confirmatory qHTS to identify inhibitors of SARS-CoV-2 cell entry (AID 1645844). Also: potency is read from the fitted curve at half-maximal effect; nearly all actives have a fitted effect of over 45% in size. In a few lines: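 HEK293-ACE2 cells were pretreated 1 h with compound, then infected with MLV-based pseudoparticles bearing C-terminally truncated Wuhan-Hu-1 spike for 48 h at 37C; luciferase luminescence normalized to spike PP and bald PP wells.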
A short description of assay [2]: VSVG counterscreen qHTS to identify inhibitors of SARS-CoV-2 cell entry (AID 1645847). Also: potency is read from the fitted curve at half-maximal effect; nearly all actives have a fitted effect of over 65% in size. In a few lines: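 Entry of VSV-G pseudotyped particles into human ACE2-expressing HEK293 cells was measured by luciferase luminescence 48 h after infection, with compound added 1 h beforehand.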
Background: Counterscreens check selectivity or assay interference.

A short description of assay [3]: A High-Content qHTS Against Drug Library for the Identification of Small Molecules that Inhibit DYT1 Early Onset Primary Dystonia-Associated Cell Pathology (AID 1645839). In short, it runs like this: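 Flp-In T-REx 293 cells with tetracycline-inducible EGFP-delE hTOR1A (WT EGFP-hTOR1A as reference), 800 cells/well; compound added with tetracycline, 48 h at 37 C. Fixed, permeabilized cells imaged; %pathology (punctate TorsinA) primary, cell count counterscreen.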
(In general: Quantitative high-throughput screening tests each substance at several concentrations.)

Assay [4] deals with Cytochrome P450 3A4 (Homo sapiens) (UniProt P08684). In words: Cytochrome P450 family 3 subfamily A member 4 (CYP3A4) small molecule antagonists: luciferase qHTS assay (AID 1645841; active = well fitted curve in the direction sought with a large enough effect in the repeat runs; an effect the other way counts as inactive or inconclusive; also: nearly all actives have a fitted effect of over 45% in size). In a few lines:
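P450-Glo CYP3A4 enzyme with proluciferin substrate preincubated 10 min with compound at room temperature, then NADPH regeneration 1 h. Luciferin detection reagent added for 20 min; luminescence recorded. Ketoconazole positive control.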

In assay [5] the target is Cytochrome P450 2C9 (Homo sapiens) (UniProt P11712). In words: Cytochrome P450 family 2 subfamily C member 9 (CYP2C9) small molecule antagonists: luciferase biochemical (cell-free) qHTS assay (AID 1645842; active = well fitted curve in the direction sought with a large enough effect in the repeat runs; an effect the other way counts as inactive or inconclusive; also: nearly all actives have a fitted effect of over 55% in size; also: potency is read from the fitted curve at half-maximal effect; as to activity change, negative = inhibition: % is scaled to controls: 0 for no effect and ±100 for the full control effect). In short, it runs like this: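 Luminescence, after 20 min with luciferin detection reagent, reflected CYP2C9 turnover during a 1 h NADPH-driven reaction at 37C. Enzyme-substrate mix contained 0.4% bovine serum albumin and was preincubated with compound 10 min at room temperature.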
Chain of Cytochrome P450 2C9 (Homo sapiens) (P11712 whole entry, looked up): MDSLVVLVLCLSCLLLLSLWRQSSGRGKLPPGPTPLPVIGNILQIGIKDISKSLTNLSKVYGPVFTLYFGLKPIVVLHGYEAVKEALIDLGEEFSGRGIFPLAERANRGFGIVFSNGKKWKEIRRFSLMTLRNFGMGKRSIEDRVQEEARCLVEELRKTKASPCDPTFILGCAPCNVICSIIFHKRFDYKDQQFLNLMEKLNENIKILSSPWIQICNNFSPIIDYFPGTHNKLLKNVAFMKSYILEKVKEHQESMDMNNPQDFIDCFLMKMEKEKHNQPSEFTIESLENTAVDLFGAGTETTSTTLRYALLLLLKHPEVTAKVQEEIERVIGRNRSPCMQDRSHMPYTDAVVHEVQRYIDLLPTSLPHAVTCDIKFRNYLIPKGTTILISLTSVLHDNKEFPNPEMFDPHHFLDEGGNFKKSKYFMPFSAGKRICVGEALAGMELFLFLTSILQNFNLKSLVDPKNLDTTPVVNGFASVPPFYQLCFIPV

Assay [6] is described as follows: Cytotoxicity counterscreen for inhibitors of SARS-CoV-2 cell entry (AID 1645845). Also: nearly all actives have a fitted effect of over 50% in size. Also: potency is read from the fitted curve at half-maximal effect. In a few lines: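 HEK293-ACE2 cells (Expi293F stably expressing human ACE2) seeded overnight, then compound for 1 h plus 48 h at 37C. Viability as ATP content by luminescence; normalized to wells with cells and media-only wells.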
Assay [7] in a line: Primary qHTS to identify inhibitors of SARS-CoV-2 cell entry (AID 1645846). Also: nearly all actives have a fitted effect of over 45% in size. Also: potency is read from the fitted curve at half-maximal effect. The following applies: activity change, negative = inhibition: at 57.1 µM (top of the series) unless noted. In a few lines: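 Using luciferase-reporting pseudoviruses carrying Wuhan-Hu-1 spike, the screen tracks entry into stably ACE2-expressing cells over 48 hr. Activity is expressed relative to spike particles versus particles lacking any fusion protein.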

The target in assay [8] is Cytochrome P450 2D6 (Homo sapiens) (UniProt P10635). In words: Cytochrome P450 family 2 subfamily D member 6 (CYP2D6) small molecule antagonists: luciferase biochemical (cell-free) qHTS assay (AID 1645840; active = well fitted curve in the direction sought with a large enough effect in the repeat runs; an effect the other way counts as inactive or inconclusive; also: nearly all actives have a fitted effect of over 55% in size; also: potency is read from the fitted curve at half-maximal effect; as to activity change, negative = inhibition: % is scaled to controls: 0 for no effect and ±100 for the full control effect). In short, it runs like this: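 P450-Glo luminescent screen: recombinant CYP2D6 enzyme–proluciferin substrate mix preincubated with compound 10 min at room temperature, then NADPH regeneration added for 1 h at room temperature. Detection reagent added for 20 min; luciferin light read as relative luminescence units.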
Chain of Cytochrome P450 2D6 (Homo sapiens) (P10635 whole entry, looked up): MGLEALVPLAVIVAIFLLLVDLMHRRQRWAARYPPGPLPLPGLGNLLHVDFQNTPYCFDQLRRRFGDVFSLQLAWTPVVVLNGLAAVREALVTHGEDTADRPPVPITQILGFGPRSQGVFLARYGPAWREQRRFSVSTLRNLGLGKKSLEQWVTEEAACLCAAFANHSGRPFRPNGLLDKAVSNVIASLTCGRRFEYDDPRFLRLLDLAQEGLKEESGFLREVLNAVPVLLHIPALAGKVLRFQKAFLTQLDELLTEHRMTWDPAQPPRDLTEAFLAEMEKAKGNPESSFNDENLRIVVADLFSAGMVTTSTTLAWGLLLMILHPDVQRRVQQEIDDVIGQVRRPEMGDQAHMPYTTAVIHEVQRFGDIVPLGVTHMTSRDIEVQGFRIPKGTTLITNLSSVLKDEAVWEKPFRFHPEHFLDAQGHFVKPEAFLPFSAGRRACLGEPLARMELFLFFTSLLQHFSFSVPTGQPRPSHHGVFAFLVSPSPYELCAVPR

Chain of Cytochrome P450 3A4 (Homo sapiens) (P08684 whole entry, looked up): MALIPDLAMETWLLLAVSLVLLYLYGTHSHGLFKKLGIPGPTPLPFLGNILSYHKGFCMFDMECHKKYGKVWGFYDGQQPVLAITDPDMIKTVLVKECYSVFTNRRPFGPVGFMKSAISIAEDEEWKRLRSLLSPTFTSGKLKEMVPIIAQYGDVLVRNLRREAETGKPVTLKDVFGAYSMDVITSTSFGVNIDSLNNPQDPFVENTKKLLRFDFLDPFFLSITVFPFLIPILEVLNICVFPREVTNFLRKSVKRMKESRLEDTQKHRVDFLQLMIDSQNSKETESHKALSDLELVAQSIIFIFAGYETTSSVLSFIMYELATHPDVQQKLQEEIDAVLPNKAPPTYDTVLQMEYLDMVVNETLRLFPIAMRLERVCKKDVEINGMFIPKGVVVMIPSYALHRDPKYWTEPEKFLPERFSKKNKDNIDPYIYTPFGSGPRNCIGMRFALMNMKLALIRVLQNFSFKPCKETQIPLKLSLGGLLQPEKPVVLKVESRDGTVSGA

Take `CS(=O)(=O)c1cccc(CNc2nc(Nc3ccc4c(c3)CCC(=O)N4)ncc2C(F)(F)F)c1`: the results for the Potency in assay [1] and in assay [2] were 0.192 µM (active) and 4.29 µM (active), respectively.

Consider `CC(=O)Nc1ccc([C@H](C)C(=O)Nc2ncc(C(C)C)s2)cc1`, for which the Potency is 4.82 µM (active) in assay [1] and 13.6 µM (active) in assay [2].

As to `CC[N+]1(CCOC(=O)C(O)(c2ccccc2)c2ccccc2)CCCCC1`, the Potency entry in assay [3], in assay [4], in assay [5] and in assay [6] was “inactive” throughout. In addition, the activity change, negative = inhibition in assay [7] is -23.2%.

On to `CCC1(CCC(C)C)C(=O)NC(=O)NC1=O`, for which the Potency result in assay [3], in assay [8] and in assay [5] was “inactive” throughout.

In the case of `Cc1cc(Nc2cc(N3CCN(C)CC3)nc(Sc3ccc(NC(=O)C4CC4)cc3)n2)n[nH]1`, the Potency in assay [1] was 0.121 µM (active); in assay [2] it was 0.215 µM (active).

Turning to `NC(=O)c1ccc(-c2nc(-c3ccc4c(c3)OCCO4)c(-c3ccccn3)[nH]2)cc1`, in assay [6], the Potency result was “inactive”.

As for `O=C1CCCC2=C1C(c1[nH]ncc1Cl)N=C(Nc1nc3ccccc3o1)N2` (configuration not stated), the Potency entry in assay [6] was “inactive”.

As to `Oc1ccc2c3c1O[C@H]1[C@@H](O)C=C[C@H]4[C@@H](C2)NCC[C@@]341`, the Potency entry in assay [3] and in assay [5] was “inactive” in each case.

Turning to `CC1(N2CCC(n3c([C@@H]4CCCNC4)nc4ccccc43)CC2)CCCCCCC1`, in assay [5], the Potency entry is “inactive”. In addition, the Potency in assay [7] is 5.01 µM (active).

As to `C[C@]12COC(=O)C[C@@H]1CC[C@@H]1[C@H]2CC[C@@]2(C)[C@H]1CC[C@]2(C)O`, the Potency entry in assay [8] and in assay [5] was “inactive” each time.

On to `COc1ccc(OC)c(-c2nnc3ccc(-c4ccc(OC)c(O[C@@H]5CCOC5)c4)nn23)c1`, for which the Potency result in assay [6] is “inactive”.

With `Cc1ccc(C(N)=O)cc1Nc1nccc(-c2cn(C(C)C)c3cnccc23)n1`, the Potency is 1.71 µM (active) in assay [1], 8.91 µM (active) in assay [7] and 2.15 µM (active) in assay [2].

As to `O=[N+]([O-])c1c(Cl)c(Cl)cc(Cl)c1Cl`, the Potency result in assay [3], in assay [8] and in assay [5] was “inactive” throughout.

Turning to `CN1CC[C@@H](c2c(O)cc(O)c3c(=O)cc(-c4ccccc4Cl)oc23)[C@@H](O)C1`, the Potency was 1.21 µM (active) in assay [1] and 1.36 µM (active) in assay [2].

As for `Nc1ccc([N+](=O)[O-])cc1`, the Potency result in assay [8] and in assay [5] was “inactive” in each case.

On to `COc1ccc(C(c2ccc(OC)cc2)C(Cl)(Cl)Cl)cc1`, for which the Potency entry in assay [8] was “inactive”. The Potency in assay [5] was 1.49 µM (active).

Regarding `CC(C)(C)c1cnc(CSc2cnc(NC(=O)C3CCNCC3)s2)o1`, the Potency in assay [1] was 4.29 µM (active); in assay [2], 1.92 µM (active). For the same compound, the Potency result in assay [6] is “inactive”.

`O=C1C(I)=CC(=C(c2cc(I)c(O)c(I)c2)c2ccccc2C(=O)O)C=C1I`: the Potency was 9.77 µM (active) in assay [8] and 3.09 µM (active) in assay [5].

Consider `CN(c1ncccc1CNc1nc(Nc2ccc3c(c2)CC(=O)N3)ncc1C(F)(F)F)S(C)(=O)=O`, for which the Potency in assay [1] is 0.857 µM (active); in assay [7], 3.16 µM (active); in assay [2], 2.15 µM (active).

As for `CNC(=O)c1cc(Oc2ccc(NC(=O)Nc3ccc(Cl)c(C(F)(F)F)c3)c(F)c2)ccn1`, the Potency is 8.57 µM (active) in assay [1] and 10.8 µM (active) in assay [2].

Turning to `COc1cc(Nc2ncc3c(n2)-c2ccc(Cl)cc2C(c2c(F)cccc2OC)=NC3)ccc1C(=O)O`, the results for the Potency in assay [1] and in assay [2] were 0.0108 µM (active) and 0.108 µM (active), respectively. Moreover, in assay [6], the Potency result was “inactive”. Moreover, the activity change, negative = inhibition in assay [7] was -83%.

As for `Cc1cc([C@@H](C)Nc2ccccc2C(=O)O)c2nc(N3CCOCC3)cc(=O)n2c1`, in assay [6], the Potency entry is “inactive”.

For `N#Cc1ccc(NC(=O)Nc2ccccc2Br)c2n[nH]nc12`, in assay [6], the Potency entry is “inactive”.

In the case of `N#CCNC(=O)c1ccc(-c2ccnc(Nc3ccc(N4CCOCC4)cc3)n2)cc1`, the Potency is 9.61 µM (active) in assay [1], 31.6 µM (active) in assay [6], 10 µM (active) in assay [7] and 6.81 µM (active) in assay [2].

As to `O=C(c1cc(Cc2n[nH]c(=O)c3ccccc23)ccc1F)N1CCN(C(=O)C2CC2)CC1`, the Potency in assay [1] is 27.1 µM (active); in assay [2], 21.5 µM (active). In addition, in assay [6], the Potency result was “inactive”.

For the compound `Cn1c(NCCN(CCO)CCCc2ccc([N+](=O)[O-])cc2)cc(=O)n(C)c1=O`, the Potency result in assay [6] was “inactive”.

Take `O=C(O)c1ccccc1O`: the Potency entry in assay [8], in assay [4] and in assay [5] was “inactive” throughout.

Take `CC(=O)c1c(C)c2cnc(Nc3ccc(N4CCNCC4)cn3)nc2n(C2CCCC2)c1=O`: the Potency is 17.1 µM (active) in assay [1] and 6.81 µM (active) in assay [2]. In assay [6], the Potency entry is “inactive”.

For the compound `CC(=O)N[C@@H](Cc1ccc(O)cc1)C(=O)O`, the Potency result in assay [6] and in assay [7] was “inactive” throughout.
